Data taken from PubChem BioAssay (NCATS).
Records with an inconclusive call do not appear. Activity calls are given as the source filed them. Calls come from the whole dose curve; as a rule, active = well fitted inhibition curve with a large enough effect; inconclusive = small, poorly fitted or top-dose-only effect; inactive = flat fitted curve, though single readings scatter.

Assays:
Experiment in all cases: qHTS profiling for inhibitors of Plasmodium falciparum proliferation (AID 504749); note: nearly all actives have a fitted effect of over 60% in size
Conditions in all cases: P. falciparum in erythrocytes, SYBR Green DNA, 72 h; series mostly up to 28.7 µM
CP217 = system: CP217
Outline: (§1)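 P. falciparum-infected erythrocytes (0.3% parasitemia, 2.5% hematocrit final) were exposed to compounds for 72 h at 37 C in 5% CO2, then lysed with SYBR Green buffer overnight at room temperature; parasite DNA fluorescence was normalized to artemisinin and DMSO controls.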

CP237 = system: CP237
Outline: as §1

CP238 = system: CP238
Outline: as §1

CP247 = system: CP247
Outline: as §1

CP250 = system: CP250
Outline: as §1

CP252 = system: CP252
Outline: as §1

CP256 = system: CP256
Outline: as §1

CP260 = system: CP260
Outline: as §1

CP262 = system: CP262
Outline: as §1

CP265 = system: CP265
Outline: as §1

CP266 = system: CP266
Outline: as §1

CP268 = system: CP268
Outline: as §1

CP269 = system: CP269
Outline: as §1

CP286 = system: CP286
Outline: as §1

CP291 = system: CP291
Outline: as §1

CP297 = system: CP297
Outline: as §1

CP305 = system: CP305
Outline: as §1

CP315 = system: CP315
Outline: as §1

CP325 = system: CP325
Outline: as §1

CP329 = system: CP329
Outline: as §1

Measured: Potency

CCn1cc(C(=O)O)c(=O)c2cnc(N3CCNCC3)nc21
inactive: all assays above

NCCNCCNCCN
inactive: all assays above

O=C(O)CN1C(=O)c2cccc3cccc(c23)C1=O
inactive: all assays above

CC(O)COc1ccccc1 (stereo not given)
inactive: all assays above

CCC(=O)c1ccc(O)cc1
inactive: all assays above

O=C(CCCN1CCN(c2ccccn2)CC1)c1ccc(F)cc1
inactive: all assays above

Cc1ccc(C(C)C)cc2c(C)ccc1-2
inactive: all assays above

CC1(C)CO[C@@H](CC(=O)O)CN1
inactive: all assays above

CCCCCCCCCCCCCCCC(=O)NCCO
inactive: all assays above

O=C1NS(=O)(=O)c2ccccc21
inactive: all assays above

O=C(O)CC(O)C(=O)O (stereo not given)
inactive: all assays above

COc1ccccc1O
inactive: all assays above

NCCNCCNCCNCCN
inactive: all assays above

OCC(O)CN1CCN(c2ccccc2)CC1 (stereo not given)
inactive: all assays above

CCOC(=O)[C@H](CCc1ccccc1)N[C@@H](C)C(=O)N1C(=O)N(C)C[C@H]1C(=O)O
inactive: all assays above

CCN(CC)CCSC(=O)C(c1ccccc1)c1ccccc1
inactive: all assays above

COc1cc2[nH]c(=O)[nH]c(=O)c2cc1OC
inactive: all assays above

CC(=O)CCC(=O)O
inactive: all assays above

CC12CCC(CC1)C(C)(C)O2
inactive: all assays above

Cc1cccc(Nc2cc(Cl)nc(SCC(=O)O)n2)c1C
inactive: all assays above

Cc1cc2c(cc1S(N)(=O)=O)S(=O)(=O)CCC2
inactive: all assays above

O=C(O)c1ccccn1
inactive: all assays above

Oc1cccc(O)c1
inactive: all assays above

CCCCOC(=O)c1ccc(O)cc1
inactive: all assays above

CCOC(=O)c1ccc(O)cc1
inactive: all assays above

CCCCOc1cc(C(=O)OCCN(CC)CC)ccc1N
inactive: all assays above

Nc1ccc(S(=O)(=O)Nc2nccs2)cc1
inactive: all assays above

Cc1ncc(COP(=O)(O)O)c(C=O)c1O
inactive: all assays above

Cc1c(Cl)cccc1Nc1ccccc1C(=O)O
inactive: all assays above
